Hits are enriched below; roughly 19% of the tested compounds scored in any of these assays.
TDP1 cell noCPT: qHTS for Inhibitors of human tyrosyl-DNA phosphodiesterase 1 (TDP1): qHTS in cells in absence of CPT. Potency, µM (highest dose often 46.2 µM), usual class: inhibitors. DT40 Tdp1-/- hTDP1 cells, no CPT, ATP luminescence, 48 h. 420,000 tested, 15% active. AID 686978, 2013; note: nearly all actives have a fitted effect of over 55% in size
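Luminescent ATP content (CellTiter-Glo) served as the growth readout. Knockout chicken DT40 cells expressing human TDP1 were exposed to compounds without camptothecin for a minimum 48 hr at 37 °C.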
RORg inh: blocks mouse ROR gamma transcriptional activity; P51450; Drosophila S2 Gal4-RORgamma UAS-luciferase reporter, 20 h; Potency, µM (highest dose often 53.6 µM), usual class: inhibitors; 310,000 tested, 5.4% active; AID 2551; note: nearly all actives have a fitted effect of over 60% in size
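Using a luciferase readout, inhibitors were identified by reduced reporter activity in Drosophila cells coexpressing a copper-inducible Gal4–ROR gamma fusion and UAS-driven Photinus luciferase, incubated 20 hr after 700 uM copper sulfate.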
DT40 TDP1 CPT: DT40-hTDP1 cell growth loss with CPT. chicken DT40 Tdp1-/-;hTDP1 cells + 20 nM CPT, ATP luminescence, 48 h. Potency, µM (doses to about 46.2 µM), hits mostly inhibitors. 420,000 tested, 12% active; note: nearly all actives have a fitted effect of over 55% in size
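Chicken DT40 Tdp1-/- cells stably complemented with human TDP1 were seeded at 400 cells/well in medium containing 20 nM camptothecin, exposed to pin-transferred compounds, and grown at 37 °C for at least 48 hr. Viability was read as ATP luminescence.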
Gal4-VP16 FLuc: counter-screen for ROR gamma inhibitors: Gal4-VP16 reporter. Drosophila S2 Gal4-VP16 UAS-luciferase, luminescence, 20 h. Potency, µM (titrated, usually from 53.6 µM), actives largely listed as inhibitors. 310,000 tested, 3.5% active. AID 2546;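 note: Gal4-VP16 expression switched on by copper sulfate through the metallothionein promoter; nearly all actives have a fitted effect of over 50% in size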
TDP1 inh: blocks human tyrosyl-DNA phosphodiesterase 1; recombinant TDP1, AlphaScreen DNA substrate cleavage; Potency, µM (series often up to 130 µM), usual class: inhibitors; 350,000 tested, 0.28% active; AID 485290; note: nearly all actives have a fitted effect of over 40% in size
Target sequence (Q9NUW8 whole entry, looked up): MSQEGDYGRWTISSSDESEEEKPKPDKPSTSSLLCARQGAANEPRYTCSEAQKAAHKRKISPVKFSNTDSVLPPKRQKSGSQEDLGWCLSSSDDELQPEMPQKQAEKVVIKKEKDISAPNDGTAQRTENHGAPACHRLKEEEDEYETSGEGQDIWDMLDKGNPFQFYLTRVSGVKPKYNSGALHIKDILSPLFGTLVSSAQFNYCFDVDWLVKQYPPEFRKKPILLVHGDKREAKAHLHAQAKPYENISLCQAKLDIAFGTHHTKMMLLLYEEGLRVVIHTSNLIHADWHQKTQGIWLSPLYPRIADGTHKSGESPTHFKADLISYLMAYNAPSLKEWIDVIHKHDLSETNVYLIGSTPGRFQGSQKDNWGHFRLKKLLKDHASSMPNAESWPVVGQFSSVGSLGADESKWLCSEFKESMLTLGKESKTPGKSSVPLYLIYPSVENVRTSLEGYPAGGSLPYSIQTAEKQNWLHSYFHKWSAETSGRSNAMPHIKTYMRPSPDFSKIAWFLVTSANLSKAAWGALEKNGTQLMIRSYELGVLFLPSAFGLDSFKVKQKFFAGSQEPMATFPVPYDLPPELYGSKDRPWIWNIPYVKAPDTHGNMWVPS
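E. coli-derived human Tdp1, 1 nM final. Cpd preinc 15 min RT; substrate 15 nM final, 5 min RT; AS bead mix 10 ug/ml final, 10 min RT. Signal loss = tyrosine-FITC cleavage. No-enzyme wells = max signal.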
Each line names hits and unclear results; the compound was inactive in the other large screens. Calls come from the whole dose curve; as a rule, active = well fitted curve in the direction sought with a large enough effect; inconclusive = small, poorly fitted or top-dose-only effect, or another doubt; inactive = no such curve, though single readings can be large; an effect the other way counts as inactive or inconclusive.

O=C1CSC(=S)N1Cc1ccccc1	TDP1 cell noCPT 21µM, DT40 TDP1 CPT inconclusive (no result: RORg inh, Gal4-VP16 FLuc, TDP1 inh)
Cc1[nH]n(-c2ccccc2)c(=O)c1/C=C1\C=NN=C1c1ccccc1	RORg inh 11µM, Gal4-VP16 FLuc inconclusive
Cc1cc(NC(=O)C2CCCN2C(=O)Nc2c(C)cccc2C)ccc1-n1cnnn1 (stereo not given)	TDP1 cell noCPT inconclusive
COc1ccc2[nH]c(=O)c(CN(C(=O)c3cccnc3)c3ccc(C)c(C)c3)cc2c1	TDP1 cell noCPT inconclusive, DT40 TDP1 CPT 11.6µM (no result: TDP1 inh)
COC(=O)c1cc(=O)n(Cc2ccco2)c(=Nc2ccc(F)cc2)s1	TDP1 cell noCPT inconclusive, RORg inh inconclusive, DT40 TDP1 CPT 20.6µM, Gal4-VP16 FLuc inconclusive (no result: TDP1 inh)
COc1ccc(-c2cc(C(=O)NCC3CCCO3)c3cc(C(C)C)ccc3n2)cc1 (stereo not given)	TDP1 cell noCPT inconclusive, RORg inh inconclusive, DT40 TDP1 CPT 16µM, Gal4-VP16 FLuc inconclusive
COc1cccc2cc(C(=O)CS(=O)(=O)c3ccc(C)cc3)c(=O)oc12	TDP1 cell noCPT inconclusive
COc1ccccc1N1CCN(C(=S)NC(=O)c2ccc([N+](=O)[O-])cc2)CC1	TDP1 cell noCPT 21µM, DT40 TDP1 CPT 21µM (no result: RORg inh, Gal4-VP16 FLuc, TDP1 inh)
Cc1[nH]c2ccc(C(=O)NCCCN3CCCC3)cc2c1C	none
NC(=O)CN1C(=O)C(O)(CC(=O)c2ccccc2O)c2ccccc21 (stereo not given)	none
Cc1cc(C)c(C(=O)N2CCCC(CNS(=O)(=O)N(C)C)C2)o1 (stereo not given)	none
Cc1ccc(S(=O)(=O)N(Cc2ccccc2)c2ccccc2C(=O)NCc2ccco2)cc1	TDP1 cell noCPT inconclusive, DT40 TDP1 CPT inconclusive
CC(=O)N1CCCc2cc(S(=O)(=O)N3CCN(c4ccccc4F)CC3)ccc21	TDP1 cell noCPT 21µM, DT40 TDP1 CPT 21µM (no result: RORg inh, Gal4-VP16 FLuc)
CCc1cccc(C)c1NC(=O)c1cc(S(=O)(=O)NCc2ccccc2Cl)ccc1F	TDP1 cell noCPT 26µM, DT40 TDP1 CPT 21µM (no result: RORg inh, Gal4-VP16 FLuc)
Cc1nc(-c2cccc(F)c2)sc1CCNC(=O)c1c(F)cccc1Cl	TDP1 cell noCPT inconclusive, DT40 TDP1 CPT inconclusive (no result: RORg inh, Gal4-VP16 FLuc)
O=C(NCCC(=O)N(CCc1ccccc1)Cc1ccccc1)c1ccc(Br)cc1	TDP1 cell noCPT 26µM, DT40 TDP1 CPT inconclusive (no result: RORg inh, Gal4-VP16 FLuc, TDP1 inh)
O=C(Cc1ccc([N+](=O)[O-])cc1)Nc1cc(C(F)(F)F)cc(C(F)(F)F)c1	TDP1 cell noCPT 6.5µM, RORg inh inconclusive, DT40 TDP1 CPT 4.1µM
O=C1ON=C(c2ccc(Cl)c([N+](=O)[O-])c2)/C1=C/c1cccc([N+](=O)[O-])c1O	none (no result: RORg inh, Gal4-VP16 FLuc)
Cn1c(-c2ccccc2)c(Sc2ccccc2)c2cc(-c3ccc4cc[nH]c4c3)ccc21	TDP1 cell noCPT 23.1µM, DT40 TDP1 CPT inconclusive (no result: RORg inh, Gal4-VP16 FLuc, TDP1 inh)
COC(=O)NC(NC(=S)Nc1ccc([N+](=O)[O-])cc1)C(Cl)(Cl)Cl (stereo not given)	TDP1 cell noCPT 7.3µM, DT40 TDP1 CPT 7.3µM
Cc1ccc(S(=O)(=O)N2C[C@H]3[C@H]4C(=O)N(Cc5ccccc5)C(=O)[C@H]4CC(=O)[C@H]3[C@@H]2c2ccccc2Cl)cc1	TDP1 cell noCPT inconclusive (no result: RORg inh, Gal4-VP16 FLuc, TDP1 inh)
Cc1ccc(CNC(=O)CN(C(=O)C2(C)CC(=O)N=C3C=CC=CN32)c2cc(C)ccc2C)cc1 (stereo not given)	none
CCCC(=O)NC(=S)Nc1cccc(NC(=O)c2ccccc2)c1	RORg inh inconclusive, Gal4-VP16 FLuc 3.5µM
CC1CN(S(=O)(=O)c2cccc3cnccc23)CCN1 (stereo not given)	none (no result: TDP1 cell noCPT, RORg inh, DT40 TDP1 CPT, Gal4-VP16 FLuc)
O=C1Nc2ccccc2N(C(=O)c2ccc3ccccc3c2)C1c1nc2ccccc2[nH]1 (stereo not given)	TDP1 cell noCPT 21µM, DT40 TDP1 CPT 10µM (no result: RORg inh, Gal4-VP16 FLuc, TDP1 inh)
O=C(Nc1nccs1)c1ccc2c(=O)n3c(nc2c1)CCCCC3	TDP1 cell noCPT 16µM, RORg inh inconclusive, DT40 TDP1 CPT inconclusive
COc1ccccc1C(=O)N[C@@H]1c2ccccc2C2(CCN(C(=O)c3ccnn3C)CC2)[C@H]1OC	TDP1 cell noCPT inconclusive (no result: RORg inh, Gal4-VP16 FLuc, TDP1 inh)
